Holding throughout (set-up): species or system human, MV4-11 + K-562 + COLO205 + SK-N-BE2 + OVCAR-8
One test has as its system CSNK2A1;CSNK2A3. The note with it: read-out: apparent Kd; compound concentrations: 100 nM and 1000 nM (sheet 'Samples'), CATDS: 8.5666768683209493E-2; n = 1.
For the next test, the system named is CSNK2A2. The note with it: read-out: apparent Kd; compound concentrations: 100 nM and 1000 nM (sheet 'Samples'), CATDS: 9.4804106529145699E-2; n = 1.
A further test concerns EPHA1. The note with it: read-out: apparent Kd; compound concentrations: 100 nM and 1000 nM (sheet 'Samples'), CATDS: 0.11031803480288301; n = 1.
The subject of a further test is IRAK3. Conditions: read-out: apparent Kd, compound concentrations: 100 nM and 1000 nM (sheet 'Samples'), n = 1.
Another test has as its system NTRK1. The note with it: read-out: apparent Kd; compound concentrations: 100 nM and 1000 nM (sheet 'Samples'), CATDS: 8.3524015841862198E-2; n = 1.
A further test concerns PIP4K2C. The note with it: read-out: apparent Kd, compound concentrations: 100 nM and 1000 nM (sheet 'Samples'), n = 1.
Another test relates to RIPK2. The note with it: read-out: apparent Kd; compound concentrations: 100 nM and 1000 nM (sheet 'Samples'), CATDS: 0.49931357158944301; n = 1.
The next test has as its system STK10. Conditions: read-out: apparent Kd; compound concentrations: 100 nM and 1000 nM (sheet 'Samples'), CATDS: 9.3066944796260806E-2; n = 1.
In another test the test system is TGFBR2. Conditions: read-out: apparent Kd; compound concentrations: 100 nM and 1000 nM (sheet 'Samples'), CATDS: 0.10303622443246301; n = 1.
Another test concerns DDR1. Conditions: read-out: apparent Kd, n = 1.
For another test, the system named is DDR2. Conditions: read-out: apparent Kd; compound concentrations:100 nM and 1000 nM (sheet 'Samples'); n = 1.
In another test the test system is DYNC1LI1. The note with it: read-out: apparent Kd; compound concentrations:100 nM and 1000 nM (sheet 'Samples'); n = 1.
A further test concerns FLT3. Conditions: read-out: apparent Kd, n = 1.
The test system of another test is RET. The note with it: read-out: apparent Kd, n = 1.
In the next test the test system is HCK. The note with it: read-out: apparent Kd; compound concentrations: 100 nM and 1000 nM (sheet 'Samples'), CATDS: 9.2745081986231104E-2; n = 1.
A further test relates to LYN. Conditions: read-out: apparent Kd; compound concentrations: 100 nM and 1000 nM (sheet 'Samples'), CATDS: 7.2911258996188402E-2; n = 1.
The subject of another test is MAPK11. Conditions: read-out: apparent Kd; compound concentrations: 100 nM and 1000 nM (sheet 'Samples'), CATDS: 7.9880632684471306E-2; n = 1.
The test system of a further test is MAPK14. Conditions: read-out: apparent Kd, compound concentrations: 100 nM and 1000 nM (sheet 'Samples'), n = 1.
For the next test, the system named is RIPK3. Conditions: read-out: apparent Kd; compound concentrations: 100 nM and 1000 nM (sheet 'Samples'), CATDS: 7.1422785641186204E-2; n = 1.
The next test concerns TNK1. The note with it: read-out: apparent Kd; compound concentrations: 100 nM and 1000 nM (sheet 'Samples'), CATDS: 0.18276083287815401; n = 1.
For the next test, the system named is TP53RK. The note with it: read-out: apparent Kd; compound concentrations: 100 nM and 1000 nM (sheet 'Samples'), CATDS: 6.3683372655405995E-2; n = 1.
A further test relates to YES1. Conditions: read-out: apparent Kd; compound concentrations: 100 nM and 1000 nM (sheet 'Samples'), CATDS: 0.118526844217484; n = 1.
The test system of a further test is CSNK1D. Conditions: read-out: apparent Kd, compound concentrations: 100 nM and 1000 nM (sheet 'Samples'), n = 1.
For the next test, the system named is PBK. The note with it: read-out: apparent Kd; compound concentrations: 100 nM and 1000 nM (sheet 'Samples'), CATDS: 0.53596365658376799; n = 1.
The subject of a further test is FLT4. The note with it: read-out: apparent Kd, compound concentrations: 100 nM and 1000 nM (sheet 'Samples'), n = 1.
The subject of a further test is MAP3K1. Conditions: read-out: apparent Kd; compound concentrations: 100 nM and 1000 nM (sheet 'Samples'), CATDS: 0.16547922944675; n = 1.
A further test relates to MAPKAPK2. The note with it: read-out: apparent Kd; compound concentrations: 100 nM and 1000 nM (sheet 'Samples'), CATDS: 0.38711156152007697; n = 1.
A further test relates to RPS6KA1. The note with it: read-out: apparent Kd; compound concentrations: 100 nM and 1000 nM (sheet 'Samples'), CATDS: 0.20748336668369699; n = 1.
The subject of the next test is JAK2. The note with it: read-out: apparent Kd; compound concentrations: 100 nM and 1000 nM (sheet 'Samples'), CATDS: 0.17425354278837099; n = 1.
Setting [1] is: compound concentrations:100 nM and 1000 nM (sheet 'Samples').

Read-outs that look alike come from different tables or passages of the source.

For `COc1cc(Nc2nccc(Nc3ccc4c(C)n[nH]c4c3)n2)cc(OC)c1OC` [GW612286X], the potency estimated from few doses with CSNK2A1;CSNK2A3 was 1870 nM; in the test with CSNK2A2, 1370 nM; in the test on EPHA1, 909 nM; with IRAK3 (CATDS: 0.28099060866519798), 122 nM; with NTRK1, 2040 nM; with PIP4K2C (CATDS: 8.5254217094438201E-2), 1900 nM. Also, the potency estimated from few doses was 46.6 nM in the test with RIPK2, 1450 nM in the test with STK10 and 1090 nM in the test on TGFBR2.

`COC(=O)Nc1nc2cc(Oc3ccc(NC(=O)Nc4cc(C(F)(F)F)ccc4F)cn3)ccc2[nH]1.COC(=O)Nc1nc2cc(Oc3ccc(NC(=O)Nc4cc(C(F)(F)F)ccc4F)cn3)ccc2[nH]1.Cl.Cl` [GW681170A]: the potency estimated from few doses was 278 nM in the test with DDR1 (setting [1]); 1460 nM in the test with DDR2; 1830 nM with DYNC1LI1; 1240 nM in the test with FLT3 (setting [1]); 461 nM with RET (setting [1]).

Turning to `COc1cc(Nc2nccc(-c3c(-c4cccc(NC(=O)c5c(F)cccc5F)c4)nn4ncccc34)n2)cc(OC)c1OC` [GSK327238A], the potency estimated from few doses in the test with DDR1 (compound concentrations: 100 nM and 1000 nM (sheet 'Samples'), CATDS: 6.8880271318571995E-2) was 1830 nM; in the test with HCK, 926 nM; with IRAK3 (CATDS: 7.7549132648748395E-2), 1360 nM; in the test on LYN it was 1580 nM; with MAPK11 it was 1270 nM; in the test on MAPK14 (CATDS: 7.1692025023195896E-2) it was 1650 nM. Besides, the potency estimated from few doses with PIP4K2C (CATDS: 6.71745626151799E-2) is 1960 nM; with RET (compound concentrations: 100 nM and 1000 nM (sheet 'Samples'), CATDS: 0.140384770008642), 450 nM; in the test on RIPK3 it was 1660 nM; with TNK1, 305 nM; with TP53RK, 2300 nM; in the test with YES1 it was 592 nM.

For the compound `Cn1c(-c2ccncc2)c(-c2ccc(F)cc2)c2ncccc21` [RO1155240-000], the figures for the potency estimated from few doses in the test with CSNK1D (CATDS: 0.46855924192133103) and in the test on PBK were 2250 nM and 1720 nM, respectively.

Consider `CN(c1ccc2c(c1)nc(NCc1ccc(F)cc1)n2C)c1ccnc(Nc2ccc(CS(C)(=O)=O)cc2)n1.Cl` [GW813244A], for which the potency estimated from few doses in the test with DDR1 (compound concentrations: 100 nM and 1000 nM (sheet 'Samples'), CATDS: 0.20099617628952601) is 841 nM; in the test with FLT4 (CATDS: 0.39951332259871902) it was 166 nM; in the test on MAP3K1, 1840 nM; with RET (compound concentrations: 100 nM and 1000 nM (sheet 'Samples'), CATDS: 0.40344037001579403) it was 163 nM.

`Nc1nc(-c2ccccc2F)c(-c2ccnc3ccccc23)s1` [GW560459X]: the potency estimated from few doses in the test with CSNK1D (CATDS: 0.216607074037657) was 1180 nM; in the test with MAPK14 (CATDS: 0.25122803409734401), 843 nM; in the test with MAPKAPK2 it was 389 nM; with RPS6KA1, 1320 nM.

Consider `CN(c1ccc2c(c1)nc(NCc1ccccc1)n2C)c1ccnc(Nc2ccc(CS(C)(=O)=O)cc2)n1.Cl` [GW811603A], for which the potency estimated from few doses with DDR1 (compound concentrations: 100 nM and 1000 nM (sheet 'Samples'), CATDS: 0.142121036969732) was 962 nM; with FLT3 (compound concentrations: 100 nM and 1000 nM (sheet 'Samples'), CATDS: 0.139763894659995) it was 1030 nM; in the test with FLT4 (CATDS: 0.42297219111770701), 63.4 nM; in the test on JAK2, 465 nM; with RET (compound concentrations: 100 nM and 1000 nM (sheet 'Samples'), CATDS: 0.369571760306865) it was 79.9 nM.

(Values after article PMC11062922 (Nature Chemical Biology, 2023).)
